# ELG1 DNA repair: blocks ELG1-dependent DNA repair in HEK293T cells; 330,000 tested, 2.3% active; AID 504467; Potency, µM (series often up to 46.1 µM), inactives show at the top dose activity change, negative = inhibition, most hits filed as inhibitors; HEK293T ELG1-luciferase reporter, luminescence, 16 h; DNA damage induced by 5-fluorouridine; further: potency means the concentration at half of the fitted maximal effect; on the % scale 0 is the no-effect control and ±100 the full control effect; nearly all actives have a fitted effect of over 55% in size
#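 DMSO vehicle served as the neutral condition. Each well held 2,000 cells given 5-fluorouridine plus compound; after 16 hr at 37 °C/5% CO2, ONE-Glo was added and luciferase measured 30 min later.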
# BRCA1 expr up: BRCA1 expression activation. 380,000 tested, 1.1% active. MCF7-BRCA1-FFLuc reporter, luminescence, 48 h; response scale: scaled: vehicle 0%, 10 µM genistein 100%. Potency, µM (highest dose often 46.1 µM), inactives show top-dose activation, usual class: activators; further: potency means the concentration at half of the fitted maximal effect; nearly all actives have a fitted effect of over 80% in size
#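 MCF7-BRCA1-FFLuc cells, 2000/well in phenol-red-free MEM, attached 2 h then treated 48 h at 37 C. Luciferase luminescence read 15 min after reagent; normalized to genistein maximum activation (10microM) and DMSO, concentration-response fitted.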
# IL-2 act: IL-2 activation. IL-2 activation reporter assay, cell-based qHTS; stimulated with anti-CD3/CD4/CD28 beads; in transgenic mouse T cells. activation, % (series mostly up to about 46 µM). 360,000 tested, 0.065% active. AID 652025; in the data active means activation above about 50%; inconclusive means mostly about 30% to 49%; further: 0% is about no effect
#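 Using fluorescent plate cytometry, EGFP and DsRed are detected in transgenic mouse T cells stimulated 18 h at 37 degrees C with antibody-coated beads after 60 min compound pretreatment.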
# Nrf2 activator: activates Nrf2 signaling; AREc32 ARE-luciferase reporter (MCF7-derived line), luminescence, 24 h; Potency, µM (highest dose often 46.1 µM), for the others: top-dose activation, most hits filed as activators; 410,000 tested, 0.31% active; AID 624171; further: potency means the concentration at half of the fitted maximal effect; % of control where 0% means no effect; nearly all actives have a fitted effect of over 65% in size
#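 Steps: seed AREc32_Fluc cells (1000/well, 5% FBS OPTI-MEM); incubate overnight at 37 deg C; add 23 nL compound; incubate 24 hr; add Steady-Glo; hold 30 min RT; read luminescence.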
# * hit, by the source's call; ? = inconclusive; / = no result given. An excerpt weighted towards active compounds, which were near 3.1% of everything screened. Unless noted, the call rests on the fitted dose curve; in most records, active means well fitted curve in the direction sought with a large enough effect; inconclusive means small, poorly fitted or top-dose-only effect, or another doubt; inactive means no such curve, though single readings can be large; an effect the other way counts as inactive or inconclusive.
SMILES,ELG1 DNA repair,BRCA1 expr up,IL-2 act,Nrf2 activator
COc1ccc(C(=O)N/N=C\c2ccoc2)cc1,?,?,2,0%
O=C(O)Cn1nnc2ccccc21,4%,13%,0,0%
CN(C)S(=O)(=O)c1cccc(COc2ncnc3c(Cl)cc(Cl)cc23)c1,18µM*,-30%,0,0%
NC(=O)C1CC(=O)N(c2ccc(OCc3ccc(Cl)c(Cl)c3)cc2)C1 (stereo unspecified),/,10µM*,0,6%
Cc1ccc(NC(=O)CSc2ccc(-c3ccccn3)nn2)c(C)c1,21µM*,2%,-1,0%
Cc1cc(=O)n(CC(=O)N2CCN(c3ccc(F)cc3)CC2)c2c1c(C)nn2C,/,-16%,/,0%
Cc1ccc(C)c(NC(=O)CN2CCSc3ccc(S(=O)(=O)N4CCCC4)cc32)c1,/,-11%,/,1%
CCN(CC)c1ccc(-n2nc3cc(C)c(NC(=O)c4ccccc4C)cc3n2)c(C)c1,/,-21%,/,-1%
CCCC(=O)N1CCN(c2ccc(NC(=S)NC(=O)c3cccc(C)c3)cc2)CC1,16µM*,-69%,-1,0%
Cn1c(SCc2ccc(C#N)cc2Cl)nc2ccccc21,?,4.5µM*,-2,1%
COc1ccc(C)cc1NC(=O)CNC(c1ccccc1)c1ccc(C)cc1 (stereo unspecified),6.5µM*,-49%,-1,0%
C/C(=N\NC(=O)c1cc2c(s1)CCC(C)C2)c1ccc[nH]1 (stereo unspecified),?,5µM*,1,5%

# From PubChem BioAssay
